Assay outcomes: PubChem, The Scripps Research Institute Molecular Screening Center
MsrA inh – bovine MsrA inhibition; purified bovine MsrA, absorbance read-out; inhibition, % at 15.5 µM; actives 0.75% (n = 360,000); AID 651718; in the data active means inhibition above about 4.5%
MsrA act – activators of bovine methionine sulfoxide reductase A; purified bovine MsrA, absorbance read-out; activation, % at 10.6 µM; actives 0.3% (n = 360,000); in the data active means activation above about 7.5%
ZTA DNA inh – ZTA (EBV) inhibition in EBNA-1 counter-screen. P03206. ZTA-DNA binding, fluorescence polarization. inhibition, % at 11 µM. actives 0.15% (n = 320,000). AID 2234; in the data active means inhibition above about 33%
Target sequence (P03206 whole entry, looked up): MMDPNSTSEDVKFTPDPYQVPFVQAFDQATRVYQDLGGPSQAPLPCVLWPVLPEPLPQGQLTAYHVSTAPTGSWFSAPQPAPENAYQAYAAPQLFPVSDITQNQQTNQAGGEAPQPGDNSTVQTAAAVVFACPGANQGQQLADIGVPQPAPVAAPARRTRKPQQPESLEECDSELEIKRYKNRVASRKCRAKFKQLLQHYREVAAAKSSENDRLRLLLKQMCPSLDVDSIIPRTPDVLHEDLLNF
PP5 inh – inhibitors of human protein phosphatase 5 (PP5); P53041; purified PP5c, OMFP substrate fluorescence; inhibition, % at 6.7 µM; actives 0.18% (n = 320,000); AID 1987;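 active means inhibition above the campaign's mean inhibition across all tested compounds plus 3 SD, cut at about 9.5% in these data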
EBNA-1 inh – blocks EBNA-1 binding to DNA. EBNA-1 DNA binding, fluorescence polarization. actives 0.34% (n = 300,000). AID 1950. inhibition, % at 14.8 µM; in the data active means inhibition above about 28%
PP1 counter – blocks human PP1-alpha phosphatase, a PP5 counter-screen; P62136; inhibition, % at 6.7 µM; actives 0.9% (n = 320,000); AID 2235; purified PP1alpha, OMFP fluorescence;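 active means inhibition above the mean inhibition of all tested compounds plus 3 SD, computed separately for each screening campaign, cut at about 15% in these data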
MsrA act confirm – confirmation of bovine methionine sulfoxide reductase A activators; shares compounds with MsrA act; purified bovine MsrA, absorbance read-out; activation, % at 10.6 µM; actives 12% (n = 1,000); AID 602270; in the data active means activation above about 4%;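 further: enzyme coupled to thioredoxin and thioredoxin reductase with NADPH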
Each line names hits and unclear results; the compound was inactive in the other large screens (follow-up assays come after a bar, where shown). A selection: hits, their analogues and other compounds. The true share with any hit is near 2.3%.

O=C(Nc1ccc(Cl)cc1)Nc1ccccn1	MsrA act 8.4 | MsrA act confirm inactive
CSc1ccc(CN2CCN(C(C)C)C(CCO)C2)cc1 (configuration not stated)	none
Cc1cccc(-c2ncc(CN3CCN(CC(C)C)C(CCO)C3)cn2)c1 (configuration not stated)	none
CC(C)(C)c1ccc(Cn2ccc(-c3ccc4c(c3)OCO4)n2)cc1	none
CCCCCCCC/C=C\CCCCCCCC(=O)NCCO	none
CCc1nc2c(OCCOc3ccc(F)cc3)cccn2c1N(C)C(=O)CC(C)C	none (no result: ZTA DNA inh, PP5 inh, EBNA-1 inh, PP1 counter)
O=C(c1ccc(N2CCCCC2)c([N+](=O)[O-])c1)N(c1ccccn1)c1ccccn1	none
CCOC(=O)Cn1cc(-c2ccccc2)nn1	MsrA act 8.3 | MsrA act confirm inactive
Cc1ccc(S(=O)(=O)NC2c3cccc4cccc(c34)C2Sc2nncn2C)cc1 (configuration not stated)	MsrA act 14.9 | MsrA act confirm inactive
O=C(CSc1nnc(Nc2ccccc2)s1)NN1C(=O)NC2(CCCCC2)C1=O	none
NC(=O)CSc1nnc(-c2ccccn2)n1Cc1ccco1	MsrA act 9.0 | MsrA act confirm inactive
O=C(CSc1ccccc1C(=O)O)NCc1ccccc1	MsrA act 8.1 | MsrA act confirm inactive
O=C(N/C(=C\c1cccc([N+](=O)[O-])c1)C(=O)N1CCOCC1)c1cccc(Br)c1	none
Nc1c(-c2cccc(Cl)c2)cnc2c(-c3ccccc3)cnn12	none
CCC(=O)NC1=C(NC(C)c2ccccc2)C(=O)c2ccccc2C1=O (configuration not stated)	MsrA act 10.7 | MsrA act confirm inactive
O=C(Nc1cccnc1Cl)c1cccs1	MsrA act 17 | MsrA act confirm inactive
COc1ccc(C2SCC(=O)N2C)cc1 (configuration not stated)	none
COc1ccc(/C=N/NC(N)=S)cc1	none
O=C(COC(=O)CCCNC(=O)c1ccc(Cl)cc1)NC1CC1	MsrA act 7.9 | MsrA act confirm inactive
COc1ccc2c(c1)C1(Nc3ccccc3-c3nc4ccccc4n31)C(=O)N2 (configuration not stated)	MsrA act 8.7 | MsrA act confirm inactive
COc1ccc(C)cc1NC(=O)c1cc(S(=O)(=O)N2CCCCC2)ccc1N1CCOCC1	none (no result: EBNA-1 inh)
CCCCOC(=O)Nc1ccccc1C(=O)N1CCCC1	MsrA act 15.4 | MsrA act confirm inactive
CCOc1ccc2c(c1)C(C)=CC(C)(C)N2S(=O)(=O)c1ccc(NC(C)=O)cc1	MsrA act 8.2 | MsrA act confirm inactive
COCCNC(=O)C1CCC(CNS(=O)(=O)c2ccccc2)CC1 (configuration not stated)	none
O=C(CCCOc1ccccc1)Nc1cccc(S(=O)(=O)N2CCCCC2)c1	none (no result: EBNA-1 inh)
Cc1ccc(-n2sc3ccccc3c2=O)cc1	MsrA act 12.8 | MsrA act confirm inactive
CCN(CC)c1ccc2nc3ccccc3[n+](CC)c2c1	MsrA act 33.6, ZTA DNA inh active, EBNA-1 inh 174.3 (no result: MsrA inh) | MsrA act confirm 19.2
O=C(c1ccc(Cl)cc1Cl)N1CCC(c2nc3c(nnn3Cc3ccco3)c(=O)[nH]2)CC1	MsrA act 23.1 | MsrA act confirm inactive
COc1cc(NC(=O)c2cccs2)c(C(=O)OCC(=O)NC(=O)NCc2ccccc2)cc1OC	MsrA act 7.9 | MsrA act confirm inactive
O=C(CN1CCCCC1)Nc1cccc(Br)c1	MsrA act 7.8 | MsrA act confirm inactive
S=c1[nH]nc2ccc3ccccc3n12	MsrA act 11 (no result: ZTA DNA inh, PP5 inh, EBNA-1 inh, PP1 counter) | MsrA act confirm inactive
CCN1C(=O)[C@@H]2[C@@H](c3ccc(-c4ccc(F)cc4)c(OC)c3)N3CCC[C@@]3(C(=O)OC)[C@@H]2C1=O	none (no result: ZTA DNA inh, PP5 inh, EBNA-1 inh, PP1 counter)
C#CCOCCOCCOCCNc1nc(N2CCOCC2)nc(N2CCN(C(=O)CCCCCCCCCCNC(=O)[C@@H](CCSC)n3cc(CCO)nn3)CC2)n1	none
CCC(C)(C)NC(=O)C1CCN(c2nc(OC)nc(OC)n2)CC1	none
CCOc1ccc(-c2nnc(NC3=NCCCCC3)o2)cc1	MsrA act 10.2 | MsrA act confirm inactive
COCCCn1c(=O)c2ccccc2n2c(=S)[nH]nc12	MsrA act 9.8 | MsrA act confirm 5.4
O=C(NC1CC1)c1ccc(N2CCCCC2)c([N+](=O)[O-])c1	none
